# Measured values: PubChem BioAssay (NCATS)
# Results filed as inconclusive are left out. Where a call stands in place of a potency, no number is given. Activity calls are given as the source filed them. Calls follow the shape of the dose curve; as a rule, active = well fitted curve in the direction sought with a large enough effect; inconclusive = small, poorly fitted or top-dose-only effect, or another doubt; inactive = no such curve, though single readings can be large; an effect the other way counts as inactive or inconclusive.
# Experiments:
# Furin (Homo sapiens) = Furin (Homo sapiens) (UniProt P09958); assay: Furin counterscreen qHTS for Zika virus inhibitors (AID 1347149); also: nearly all actives have a fitted effect of over 70% in size; also: potency is read from the fitted curve at half-maximal effect
# Outline: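 Counterscreen measures cleavage of 2 microM BOC-RVRR-AMC, below its ~15 microM Km, by 5 nM full-length human furin at pH 7.0 after a 15-min compound preincubation. Inhibition derives from the 15-min fluorescence increase at 37C.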
# [1] = Confirmatory screen GU Rhodamine qHTS for Zika virus inhibitors qHTS (AID 1347157); also: nearly all actives have a fitted effect of over 70% in size; also: potency is read from the fitted curve at half-maximal effect
# Outline: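 Enzyme 25 nM in Tris-HCl pH 8.0 + 0.01% Tween 20; compounds up to 114 microM, 15 min RT dark; + Rhod110 substrate 1.5 microM; read t0 and 15 min; delta fluorescence → % inhibition → 4-parameter Hill fit.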
# [2] = ZIKV-mCherry secondary qHTS for Zika virus inhibitors (AID 1347158); also: top concentration of the series differs between compounds
# Outline: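 Percent infection is the share of Hoechst-identified Vero nuclei with mCherry signal above 450 RFU (3 SD over negative controls). Cells were infected with recombinant ZIKV-mCherry at MOI 1 after compound addition and imaged 48–72 h later.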
# [3] = tested on: Zika virus NS2B-NS3 protease (linked); assay: 384 well plate NINDS AMC confirmatory qHTS for Zika virus inhibitors (AID 1347163); also: nearly all actives have a fitted effect of over 50% in size; also: potency is read from the fitted curve at half-maximal effect
# Outline: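 Fluorescence at 355/460 nm was read after 25 minutes of cleavage of 30 microM Ac-VKTGKR-AMC at room temperature, in the dark. Before substrate addition, compounds (up to 1 mM final) sat ~15 minutes with 5, 30 or 60 nM linked protease. Signals were normalized to no-enzyme and no-inhibitor wells.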
# [4] = Tertiary RLuc qRT-PCR qHTS assay for Zika virus inhibitors (AID 1347169); also: top concentration of the series differs between compounds; nearly all actives have a fitted effect of over 55% in size
# Outline: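 Orthogonal cell-based readout: luminescence measured 1-1.5 hrs after adding live-cell Renilla substrate to Vero cells that had been infected with ZIKV-RLuc (MOI 1-2) post-compound, incubated 48-72 hrs at 37 degrees C.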
# [5] = Confirmatory screen NINDS Rhodamine qHTS for Zika virus inhibitors (AID 1347161); also: nearly all actives have a fitted effect of over 60% in size; also: potency is read from the fitted curve at half-maximal effect
# Outline: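 Aprotinin served as in-plate control. Conditions: 25 nM linked NS2B-NS3, pH 8.0 Tris buffer, titrated compounds, 15 min preincubation and 15 min reaction with 1.5 microM Rhod110 substrate at room temperature.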
# [6] = target: Calcium and integrin-binding protein 1 (Homo sapiens) (UniProt Q99828); assay: Primary qHTS for Identification of Calcium Integrin Binding Protein 1 (CIB1) Competitor (AID 1508620);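 also: GST tagged CIB1 binding a fluorescein labelled alphaIIb integrin peptide tracer; top concentration of the series differs between compounds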
# Outline: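 Fluorescence polarization competition: CIB1-GST (1 uM final) preincubated with compound 15 min at room temperature, then FITC-labeled alphaIIb peptide (100 nM final) added for another 15 min. Polarization read at Ex 480/Em 540.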
# Sequence of Furin (Homo sapiens) (P09958 whole entry, looked up): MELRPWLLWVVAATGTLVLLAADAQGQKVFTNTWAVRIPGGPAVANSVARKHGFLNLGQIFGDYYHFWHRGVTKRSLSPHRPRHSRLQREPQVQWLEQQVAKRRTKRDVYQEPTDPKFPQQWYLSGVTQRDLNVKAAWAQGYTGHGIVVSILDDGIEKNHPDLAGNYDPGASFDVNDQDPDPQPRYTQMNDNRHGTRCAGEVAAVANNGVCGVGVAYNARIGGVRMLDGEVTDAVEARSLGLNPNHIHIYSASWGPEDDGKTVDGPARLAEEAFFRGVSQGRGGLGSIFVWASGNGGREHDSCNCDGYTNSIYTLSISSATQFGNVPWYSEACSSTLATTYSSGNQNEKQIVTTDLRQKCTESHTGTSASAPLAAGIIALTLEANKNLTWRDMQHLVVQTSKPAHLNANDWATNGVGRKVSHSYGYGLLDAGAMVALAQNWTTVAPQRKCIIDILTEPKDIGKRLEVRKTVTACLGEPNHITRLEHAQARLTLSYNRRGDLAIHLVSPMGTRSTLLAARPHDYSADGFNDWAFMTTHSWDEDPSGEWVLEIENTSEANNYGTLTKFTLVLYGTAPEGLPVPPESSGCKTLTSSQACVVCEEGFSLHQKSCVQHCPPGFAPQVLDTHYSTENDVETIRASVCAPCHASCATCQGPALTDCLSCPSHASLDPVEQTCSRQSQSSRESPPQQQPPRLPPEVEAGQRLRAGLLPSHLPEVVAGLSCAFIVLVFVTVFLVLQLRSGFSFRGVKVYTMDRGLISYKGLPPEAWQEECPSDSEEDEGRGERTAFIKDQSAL
# Sequence of Calcium and integrin-binding protein 1 (Homo sapiens) (Q99828 whole entry, looked up): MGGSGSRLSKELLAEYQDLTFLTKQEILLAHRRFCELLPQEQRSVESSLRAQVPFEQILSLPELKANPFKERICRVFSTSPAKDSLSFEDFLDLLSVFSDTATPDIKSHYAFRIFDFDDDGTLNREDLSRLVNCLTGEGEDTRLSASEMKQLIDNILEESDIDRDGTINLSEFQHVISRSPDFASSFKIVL
SMILES,Potency (Furin (Homo sapiens)),Potency [1],Potency [2],Potency [3],Potency [4],Potency [5],outcome [6]
O=c1oc2cc(O)ccc2cc1-c1nc(-c2ccc(Cl)c(Cl)c2)cs1,inactive,11.2 µM (active),inactive,inactive,inactive,–,–
O=c1oc2ccccc2cc1-c1nnc(Nc2ccc(Cl)cc2Cl)s1,inactive,31.6 µM (active),–,50.1 µM (active),inactive,–,–
CC(NC(=O)C1CCN(S(=O)(=O)c2ccc3nc4c(c(C(=O)O)c3c2)CCCC4)CC1)c1ccccc1 (stereo not drawn),inactive,inactive,–,–,inactive,inactive,–
O=C1OCC2=C1C(c1cccc(Cl)c1)CC(=O)N2c1ccc(C(F)(F)F)cc1 (stereo not drawn),inactive,inactive,–,–,inactive,–,–
O=C(Nc1ccc(C(=O)OCc2cc(=O)n3c4c(sc3n2)CCCC4)cc1)c1ccc(Cl)cc1,46.9 µM (active),inactive,–,–,inactive,–,–
O=C(COc1ccc(F)cc1)Nc1ccc(C(=O)OCc2cc(=O)n3nc(C4CC4)sc3n2)cc1,inactive,inactive,–,–,inactive,–,–
O=C(OCC#CCSc1nnc(-c2ccccc2Cl)o1)c1ccc(F)cc1,inactive,inactive,–,–,inactive,–,inactive
CCOc1ccc(S(=O)(=O)Nc2cc3c(C(=O)OCc4ccccc4)c(C)oc3c3ccccc23)cc1,inactive,–,inactive,–,–,–,–
COc1ccc(C(=O)Nc2cccc(C(=O)OCc3cc(=O)n4c5c(sc4n3)CCCC5)c2)cc1,66.3 µM (active),inactive,–,–,inactive,–,–
O=C(Nc1cccc(C(=O)OCc2cc(=O)n3nc(C4CC4)sc3n2)c1)c1ccc(F)cc1,inactive,–,inactive,89.1 µM (active),inactive,31.6 µM (active),–
COC(=O)c1c(NC(=O)c2cc3nc(-c4ccc(Br)cc4)cc(C(F)(F)F)n3n2)sc2c1CCCC2,inactive,inactive,–,–,inactive,inactive,–
CCCCc1nn2c(=O)cc(COC(=O)c3ccc(NC(=O)c4cccc(OC)c4)cc3)nc2s1,41.8 µM (active),inactive,–,–,inactive,–,–
